Screening results as filed in PubChem BioAssay.
Most compounds without a hit are left out; they make up all but 2.3% or so of the library.
M1 ag parental – counter-screen for M1 agonists: effect in parental CHO-K1 cells; Fluo-8 calcium fluorescence; scaled to maximal ATP response, vehicle zero; activation, % at 3 µM; 360,000 tested, 0.48% active; AID 602248, 2012; in the data active means activation above about 15%;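 further: untransfected CHO-K1 host cells lacking M1 receptor as counterscreen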
CHO-K1 Ca antag – nonselective inhibitor or artifact in parental CHO-K1 cells; ATP-induced calcium, Fluo-8 fluorescence; inhibition, % at 3 µM; 360,000 tested, 0.6% active; AID 602250;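 active means inhibition above a per-plate cutoff, the plate's mean sample inhibition plus 3 SD, cut at about 24% in these data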
M1 antag – human M1 muscarinic receptor antagonists, primary screen, CHO-K1 cells, Fluo-8 calcium fluorescence, 1536-well; CHO-K1 hM1, ACh EC80 antagonist; inhibition, % at 3 µM; 360,000 tested, 1.3% active;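 active means percent inhibition above its own plate's cutoff, namely the mean of that plate's compound wells plus 3 SD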;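 further: peak over basal fluorescence ratio during 140 s after agonist addition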
Target sequence (P11229 whole entry, looked up): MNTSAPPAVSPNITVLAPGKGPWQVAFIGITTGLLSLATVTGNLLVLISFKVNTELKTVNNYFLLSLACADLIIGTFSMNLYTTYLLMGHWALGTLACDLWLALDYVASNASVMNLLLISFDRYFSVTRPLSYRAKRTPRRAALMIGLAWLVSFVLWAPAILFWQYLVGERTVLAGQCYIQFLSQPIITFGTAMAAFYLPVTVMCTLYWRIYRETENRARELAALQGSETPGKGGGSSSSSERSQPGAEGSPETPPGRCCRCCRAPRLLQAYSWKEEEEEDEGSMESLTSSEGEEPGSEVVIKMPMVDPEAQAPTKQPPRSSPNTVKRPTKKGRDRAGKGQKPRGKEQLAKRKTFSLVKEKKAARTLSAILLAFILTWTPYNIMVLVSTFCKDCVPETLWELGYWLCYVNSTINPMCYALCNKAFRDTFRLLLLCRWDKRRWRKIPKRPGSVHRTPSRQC
M1 PAM – human M1 muscarinic receptor positive allosteric modulators, primary screen, CHO-K1 cells, Fluo-8 calcium fluorescence, 1536-well; CHO-K1 hM1, ACh EC20; 0% = ACh EC20, 100% = maximal ACh; activation, % at 3 µM; AID 588819, 2011; 360,000 tested, 0.088% active; Muscarinic acetylcholine receptor M1 (Homo sapiens), P11229; in the data active means activation above about 19%, passing the limit was not always enough
CHRM1 agonist – human M1 muscarinic receptor agonists, primary screen, Fluo-8 calcium fluorescence, CHO-K1 cells, HTS; CHO-K1 hM1, agonist mode; 0% DMSO, 100% acetylcholine EC100; AID 588814, 2011; 360,000 tested, 0.33% active; Muscarinic acetylcholine receptor M1 (Homo sapiens), P11229; activation, % at 3 µM;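 active means activation above the run's mean compound activation plus 3 SD, cut at about 16% in these data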;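 further: peak over basal fluorescence ratio within a 140 s kinetic read after compound addition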
M1 PAM parental – nonselective calcium activators in parental CHO-K1 cells, primary screen, counter-screen for M1 PAM project, cell-based, Fluo-8 calcium fluorescence, full deck, 1536-well; 360,000 tested, 0.02% active; activation, % at 3 µM; ATP EC20; 0% at ATP EC20, 100% at ATP max;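 active means activation above the run cutoff, the mean activation of all test compounds plus 3 SD, cut at about 40% in these data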;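 further: peak over basal fluorescence ratio in a 140 s read after ATP addition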
Of the large screens only hits and unclear results are named; the others gave an inactive call.

NC(=O)COC(=O)C1c2ccccc2Oc2ccccc21	none
C[C@H]1CN=C(N(C)C)N1CC1CCCC1	none
CN1CCN(C(=O)CSc2nc(-c3cccs3)ccc2C#N)CC1	none
O=C(NC1CCC1)C1CCC(=O)N(Cc2ccc(Cl)cc2)C1 (centres undefined)	none
CC(C)(CN1CCN(C(c2ccccc2)c2ccccc2)CC1)NS(=O)(=O)c1ccccc1	none
COc1ccc(C(=O)C(=O)c2ccc(OCCO)cc2)cc1	M1 PAM 30
CC(=O)N1CCSc2ccc(S(=O)(=O)Nc3ccc(C)cc3)cc21	none
CC(=O)N1CCN(c2cc(-c3ccccc3)nc3cc(-c4cccc(Cl)c4)nn23)CC1	none
O=c1c2sccc2nc(SCc2cc(=O)n3cc(Cl)ccc3n2)n1-c1ccc(F)cc1	M1 ag parental 15.1
C/C(=N\NC(=O)Cn1c(-c2ccccn2)nc2ccccc21)c1ccccc1	CHO-K1 Ca antag 25.7
CCN=C(NCC)SC1CC(=O)N(c2ccc(F)cc2)C1=O (centres undefined)	M1 antag 35
Cc1ccc(C(=O)Nc2cccc(C(F)(F)F)c2)cc1NC(=O)c1csc(-c2ccncc2)n1	none
COc1cccc(-c2nn(C)c3sc(C(=O)N4CCN(c5ccccn5)CC4)cc23)c1	M1 antag 22.0
N=C1/C(=C\c2coc3ccccc3c2=O)C(=O)N=C2SC(c3ccncc3)=NN12	M1 ag parental 69.2, CHO-K1 Ca antag 28.8, M1 antag 58.4, CHRM1 agonist 51.2
Cc1cccc(C)c1OCC(O)Cn1ccnc1C (centres undefined)	CHO-K1 Ca antag 26
CCc1nc2ccc(C(=O)NCCCn3ccnc3)cn2c1N(C)CCCc1ccccc1	M1 antag 44
Cc1ccccc1C(=O)NC1CCN(CC(=O)NCc2ccccc2)CC1	none
COc1ccc(CN(Cc2ccccn2)S(=O)(=O)c2ccc(-n3cnnn3)cc2)cc1	CHO-K1 Ca antag 40.0
CCn1c(CNC(=O)c2ccco2)nnc1SCC(=O)Nc1cc(F)ccc1C	none
CCN(CC)Cc1cc(Oc2ccc(O)c(CN(CC)CC)c2)ccc1O	M1 antag 34.6
O=C1c2cccc3c(O)ccc(c23)C(=O)N1Cc1ccccc1	M1 ag parental 149, CHO-K1 Ca antag 60, M1 antag 70, CHRM1 agonist 262
COc1cc(C(=O)NNC(=S)NC(=O)c2ccccc2C)cc(OC)c1OC	M1 ag parental 23.7
Cc1cc(C(=O)NCCc2ccc(S(N)(=O)=O)cc2)no1	none
CCc1nc2ccc(C(=O)Nc3cc(-c4ccccc4)ccc3OC)cn2c1N(CCN(C)C)CC1CC1	none
CCOC(=O)C1(CC2CC2)CCN(Cc2ccc(C(=O)OC)cc2)CC1	M1 antag 60
CCOC(=O)N1CCC(NC(=O)c2cc(C(=O)Nc3ccc(F)cc3F)ccc2CO)CC1	CHO-K1 Ca antag 28.5
COC(=O)c1ccc(CN2CCCC(C(=O)c3ccccc3OC)C2)cc1 (centres undefined)	CHRM1 agonist 27
Cc1ccc(C(=O)Sc2cccccc2=O)cc1	CHO-K1 Ca antag 34.9, M1 antag 33.4
O=C(NC1=NCCS1)c1cccc(S(=O)(=O)N2CCOCC2)c1	none
Cc1cc(-n2c(C)cc(C(=O)CSc3ncnc4ccccc34)c2C)no1	M1 antag 28.4
CCOC(=O)C1CCCN(CC(O)COc2ccc(OC)cc2C(C)(C)C)C1 (centres undefined)	M1 antag 32, CHRM1 agonist 60
COC(=O)c1cn(CC(=O)Nc2ccc(F)cc2)c2ccccc12	none
CCOC(=O)c1ccc(S(=O)(=O)N2CCN(Cc3cc4c(cc3O)OCO4)CC2)cc1	none
COc1ccc(CN2CCN(C(=O)c3cc(-c4cccnc4)nc4ccc(Cl)cc34)CC2)c(OC)c1OC	M1 antag 58.2
COc1ccc(NC(=O)c2cc(C3CCCCN3S(C)(=O)=O)on2)c(C)c1 (centres undefined)	CHO-K1 Ca antag 27.5
OC(CCN1CCCC1)(c1ccccc1)C1CCCCC1 (centres undefined)	M1 antag 97
CC1(C)Cc2noc(N)c2C(C)(C)N1O	CHO-K1 Ca antag 24.8
Cn1c(=O)[nH]c(=O)c2c1nc(SCC(=O)O)n2CCc1ccccc1	none
NS(=O)(=O)c1ccc(CCNS(=O)(=O)c2ccc(Cl)cc2)cc1	M1 antag 101
COc1ccc(C2NC(=O)C(C#N)=C(S)N2c2ccc(C)cc2)cc1OC (centres undefined)	none
O=C(COc1ccc(-c2ccccc2)cc1)NNC(=O)NC1CCCCC1	M1 antag 33
COc1ccccc1NC(=O)c1ccc(-n2ccnc2)c([N+](=O)[O-])c1	none
CN(C)CCCC(C)(O)C(C)(C)c1ccccc1 (centres undefined)	none
Cc1ccc(S(=O)(=O)c2nnn(-c3cccc(F)c3)c2N)cc1	none
N#C/C(=C\c1cn(-c2ccccc2)nc1-c1cc2ccccc2o1)c1nc2ccccc2[nH]1	none
COc1cc(CC(=O)OCC(=O)NCCc2ccc(S(N)(=O)=O)cc2)cc(OC)c1OC	none
COc1ccc(N2CCN(c3nc(NCCO)nc(N4CCOCC4)n3)CC2)cc1	CHO-K1 Ca antag 27
CN(C)c1ccc(/C=C/c2nc3ccccc3c(=O)n2-c2ccc(C(=O)O)cc2)cc1	M1 ag parental 17, M1 antag 39, CHRM1 agonist 70
CCCCOc1ccccc1C(=O)NNC(=S)NC(=O)c1ccccc1[N+](=O)[O-]	CHRM1 agonist 19
c1ccc2c(c1)CSc1ccccc1N2	none
Nc1nnc(CSCc2ccc(Cl)cc2)s1	none
C/C(=N/NC(=O)CNC(=O)c1ccccc1F)c1ccc2c(c1)CCCC2	none
CCOC(=O)N1CCC(NC(=O)c2cc(C(=O)NCc3ccc(F)cc3)ccc2CO)CC1	none
CCNC(=O)C1(c2ccccc2)CCCC1	none
C=CCN1C(=O)NC(c2ccc(OC)cc2)(C(F)(F)F)S/C1=C(\C#N)c1nnc(N2CCOCC2)n1-c1ccccc1 (centres undefined)	CHRM1 agonist 19
CCS(=O)(=O)c1ccc2oc(SCC(=O)Nc3ccc(OC)cc3OC)nc2c1	none
Cc1ccccc1OC1C(=O)N(Cc2ccc3c(c2)OCO3)C1c1sccc1C (centres undefined)	none
O=C(CCc1nc2ccccc2c(=O)[nH]1)Nc1ccc(Cl)c(Cl)c1	none
CCC(C)(C#CCN1CCCCC1)OC(C)=O (centres undefined)	none
